In paper PMC5540273 (PLoS ONE, 2017):

Tested on: TBK1
Details: concentration: 1 μM, replicates: in singlicate; n = 1
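Also: KINOMEscan kinase panel screen.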

Row | Structure (SMILES) | %Inh
1 | COc1cccc(NC(=O)Nc2ccc(C)c(-c3ccc(C(=O)Nc4ccncc4)cc3)c2)c1 [GSK1398474] | 29%
2 | COc1cccc(CNC(=O)NC2CCN(c3ccnc(Nc4ccc(F)cc4)n3)C2)c1 (stereo not shown) [GSK1379723] | 0%
3 | CC(=O)c1c(C)c2cnc(Nc3ccn(C)n3)nc2n(C2CCCC2)c1=O | 0%
4 | O=C1NC(=O)C(c2ccc(Cl)cc2)=C1Nc1ccc(O)cc1 [SB-340867] | 0%
5 | COc1ccc(CSc2nnc(-c3ccc4c(c3)CCO4)o2)cc1 | 11%
6 | COc1nccc(-c2c(-c3ccc(F)cc3)ncn2CCCN2CCOCC2)n1 [SB-282852] | 19%
7 | COC(=O)C(Cc1ccccc1)NC(=O)NC1CCN(c2ccnc(Nc3ccc(F)cc3)n2)C1 (stereo not shown) [GSK1379714] | 21%
8 | COc1cccc(C2=C(Nc3cc(Cl)c(O)c(Cl)c3)C(=O)NC2=O)c1 [SB-390767] | 0%
9 | Cc1ccc(NC(=O)Nc2ccc(Cl)cc2)cc1-c1ccc(C(=O)Nc2ccncc2)cc1 [GSK1398472] | 8%
10 | CCn1c(-c2ccccc2)nc2cnccc21 [SB-733416] | 0%
